An excerpt weighted towards active compounds, which were near 3.9% of everything screened.
VDR inhibitor = vitamin D3 receptor (human) inhibition; P11473; VDR-SRC2-3 peptide fluorescence polarization, 2 h; Potency, µM, without a hit: max response, negative = inhibition, most hits filed as inhibitors; 400,000 compounds, 0.93% hits; AID 504847; further: on the % scale 0 is the no-effect control and ±100 the full control effect
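Signal is fluorescence polarization, reporting how far test compounds block the interaction of VDR with the SRC2-3 coregulator peptide after a 2 h room-temperature incubation.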
BRCA1 expr act = activators of BRCA1 expression; MCF7-BRCA1-FFLuc reporter, luminescence, 48 h; response scale: scaled: vehicle 0%, 10 µM genistein 100%; Potency, µM (series often up to 46.1 µM), for the others: at the top dose activation, most hits filed as activators; 380,000 compounds, 1.1% hits; AID 624202; further: nearly all actives have a fitted effect of over 80% in size
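Activators of BRCA1 expression were detected as increased firefly luciferase luminescence in engineered MCF7 cells after 48 h compound incubation. Signals were scaled to genistein 10 microM as full activation.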
Tb PFK inh = blocks T. brucei phosphofructokinase; O15648; T. brucei PFK, ADP-Glo luminescence; Potency, µM (doses to about 57.5 µM), for the others: at the highest dose activity, negative = inhibition, hits mostly inhibitors; 330,000 compounds, 0.17% hits;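 further: 0% = uninhibited 1x PFK enzyme wells and -100% = no-enzyme wells; nearly all actives have a fitted effect of over 60% in size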
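ADP-Glo luminescence quantified ADP after 45 min at room temperature, with 1.25 nM T. brucei PFK, 0.1 mM ATP and 0.5 mM fructose-6-phosphate in pH 8.0 TEA buffer. qHTS titrations up to 57 µM; curves classified by quality.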
PLK1 PBD inh = blocks phosphopeptide binding to human PLK1 polo-box domain | Potency, µM, for inactives: max response, negative = inhibition, actives largely listed as inhibitors | 360,000 compounds, 2.8% hits | Plk1 PBD binding of FITC phosphopeptide, fluorescence polarization; further: series mostly up to about 57 µM; on the % scale 0 is the no-effect control and ±100 the full control effect; nearly all actives have a fitted effect of over 65% in size
Target sequence (P53350 whole entry, looked up, the tested form may be a part): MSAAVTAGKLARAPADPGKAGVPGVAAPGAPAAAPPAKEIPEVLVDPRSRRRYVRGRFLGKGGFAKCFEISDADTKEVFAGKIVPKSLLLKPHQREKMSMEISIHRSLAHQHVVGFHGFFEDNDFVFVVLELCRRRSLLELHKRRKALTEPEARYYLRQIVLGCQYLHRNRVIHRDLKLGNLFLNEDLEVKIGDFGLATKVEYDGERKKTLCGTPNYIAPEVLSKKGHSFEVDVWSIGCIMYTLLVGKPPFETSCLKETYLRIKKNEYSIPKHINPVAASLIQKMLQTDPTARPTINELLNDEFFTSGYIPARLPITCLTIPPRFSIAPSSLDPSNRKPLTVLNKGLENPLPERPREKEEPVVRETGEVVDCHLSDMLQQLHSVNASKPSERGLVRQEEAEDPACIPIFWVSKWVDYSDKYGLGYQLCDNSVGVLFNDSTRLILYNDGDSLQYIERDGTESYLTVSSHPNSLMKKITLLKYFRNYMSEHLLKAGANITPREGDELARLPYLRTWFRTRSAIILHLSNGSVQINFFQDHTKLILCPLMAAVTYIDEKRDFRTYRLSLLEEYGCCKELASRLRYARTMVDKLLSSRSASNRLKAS
The depositor's hits bear a star; ? = inconclusive; . = no result given. The call rests on the fitted dose curve; in most records, active means well fitted curve in the direction sought with a large enough effect; inconclusive means small, poorly fitted or top-dose-only effect, or another doubt; inactive means no such curve, though single readings can be large; an effect the other way counts as inactive or inconclusive. Potency means the concentration at half of the fitted maximal effect.

SMILES	VDR inhibitor	BRCA1 expr act	Tb PFK inh	PLK1 PBD inh
CCSC1(SCC)N=C(N)C2(C#N)C(c3ccc(OC)c(OC)c3OC)C12C#N (centres undefined)	?	-31%	-2%	13µM*
COCCN(C(=O)COC(=O)C12CC3CC(CC(O)(C3)C1)C2)c1c(N)n(Cc2ccccc2)c(=O)[nH]c1=O	.	-8%	.	-7%
COc1cc(=O)[nH]c(SC(C)C(=O)Nc2nc3c(s2)CCCC3)n1 (centres undefined)	-5%	-15%	-2%	0%
N#CC(C(=O)c1ccco1)c1ccccn1 (centres undefined)	3%	14µM*	7%	-4%
Cc1ccc(C(c2c(C)[nH][nH]c2=O)c2c(C)[nH][nH]c2=O)cc1	?	-13%	?	27µM*
CSc1nnc(C(C)(C)C)c(=O)n1/N=C/c1ccccc1O	?	1%	-3%	24µM*
COc1cccc2ccc(/C=C/c3ccc4c(c3)OCO4)nc12	1%	3.5µM*	.	.
CCN(CC)c1ccc(/C=N/N2CCOCC2)cc1	5%	3.2µM*	-5%	-8%
CCOC(=O)c1noc2ncn(CC(=O)O)c(=O)c12	5%	.	.	.
Cc1ccc(CNC(=O)c2cnn(-c3cccc(C)c3)c2C2CCN(C(=O)OC(C)(C)C)CC2)cc1	6%	.	.	.
CCOC(=O)c1nn(C)c2[nH]c(=O)n(C)c(=O)c12	5%	-5%	.	-2%
CCCCCNC(=O)C(CCc1ccccc1)n1c(=O)c(-c2ccccc2)nc2ccccc21 (centres undefined)	.	.	.	-18%
COc1cccc2cc(C(=O)c3ccccc3)oc12	-16%	45%	-3%	2%
CC(C)NCC(O)COCc1ccc(Cl)cc1 (centres undefined)	13%	2%	1%	-4%
Cn1c(N=Cc2ccc([N+](=O)[O-])cc2)c(N)c(=O)n(C)c1=O	?	-19%	.	-15%
NC(=O)COC(=O)c1ccc(Cl)c(S(=O)(=O)N2CCCCCC2)c1	-14%	-1%	-3%	-3%
CCC1=NN2C(=N)/C(=C/c3ccc(OS(=O)(=O)c4ccccc4)c(OC)c3)C(=O)N=C2S1	-25%	30%	2%	19µM*
CC(C)[C@@H](CO)N(C)S(=O)(=O)c1ccccc1Br	0%	8%	0%	-12%
CCOC(=O)N1CCN(C(=O)CSc2nnc(-c3cc(OC)ccc3OC)o2)CC1	?	-32%	4%	3.4µM*
CC1(C(=O)N2Cc3ccccc3C2)CCN1C(=O)Cc1ccccc1 (centres undefined)	.	27%	.	-15%
Cc1ccc(C2Nc3cc(C)c(C)cc3-n3c(-c4ccccc4)c4c(=O)n(C)c(=O)n(C)c4c32)o1 (centres undefined)	9%	.	.	.
O=C(Nc1cccc(Br)c1)N1CCN2CCCCC2C1 (centres undefined)	-2%	.	.	.
COc1ccc(-c2csc(Nc3ccc(S(=O)(=O)Nc4cc(OC)nc(OC)n4)cc3)n2)cc1	-1%	-32%	-2%	24µM*
O=C(NC(=S)N1CCCCC1CO)c1cccs1 (centres undefined)	?	1%	-23%	21µM*
N#Cc1cccc(NC(=O)Cn2cnc(S(=O)(=O)N3CCOCC3)c2)c1	?	-10%	-19%	9.5µM*
SMILES	VDR inhibitor	BRCA1 expr act	Tb PFK inh	PLK1 PBD inh
CS(=O)(=O)N1CCCC(C(=O)Nc2ccccc2F)C1 (centres undefined)	-3%	1%	2%	-9%
COc1cccc(C2/C(=C(/O)c3ccc4c(c3)CC(C)O4)C(=O)C(=O)N2CCCn2ccnc2)c1 (centres undefined)	8%	-5%	-16%	-10%
Cc1c(C(=O)NCc2ccc(F)cc2)oc2ccc(S(=O)(=O)N3CCOCC3)cc12	2%	-19%	-17%	-2%
COc1cc(OC)cc(C(=O)NNC(=O)c2ccccn2)c1	-3%	-77%	13%	-16%
CCN(CC)c1ccc(/C=C(/C#N)C(=O)NCc2ccccc2)o1	-4%	10µM*	3%	72%
C#CCN(CC(=O)OCC)S(=O)(=O)CCNC1CC1	.	-6%	.	-12%
Cc1ccccc1OCCN1C(=O)C(=O)c2cccc(C)c21	50µM*	-10%	-3%	?
COc1ccc(C(C)=O)cc1CC(=O)N(Cc1ccccc1)c1ccccc1	-18%	-15%	0%	30µM*
COc1ccc(-n2cccc2/C=C/[N+](=O)[O-])cc1	?	-80%	14%	27µM*
O=c1nc2c(O)cccn2c2c1c(=O)[nH]c1ccccc12	2%	-49%	0%	24µM*
CCOC(=O)c1c(C)[nH]c(C)c1S(=O)(=O)N1CCCC(C(=O)N2CCN(c3ccc(Cl)cc3)CC2)C1 (centres undefined)	12%	.	.	.
COc1ncnc(-c2ccccc2)c1-c1ccccc1	1%	-22%	.	6%
CC(=O)n1c2ccccc2c2nc(NC(C)C)sc21	?	-22%	-7%	27µM*

Compound activity: PubChem BioAssay, National Center for Advancing Translational Sciences (NCATS)
